The entries come from a sample that favours hits as a whole.
Sm TGR inh: qHTS Assay for the Inhibitors of Schistosoma Mansoni Peroxiredoxins | Schistosoma mansoni thioredoxin glutathione reductase (TGR), Q962Y6 | purified TGR, DTNB reduction, TNB absorbance 405 nm | Potency, µM (highest dose often 114 µM), hits mostly inhibitors | 3% of 360,000 active | AID 485364, 2010; note: nearly all actives have a fitted effect of over 60% in size
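Kinetic colorimetric format: TGR-catalysed, NADPH-driven DTNB reduction monitored via TNB absorbance. Enzyme dispensed at 20 nM; compound exposure 15 min at room temperature before reaction start.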
LmPK inh: qHTS Assay for Inhibitors of Leishmania Mexicana Pyruvate Kinase (LmPK) | AID 1721, 2009 | Q27686 | Potency, µM (series often up to 57.5 µM), most hits filed as inhibitors | purified LmPK, Kinase-Glo ATP luminescence, 1 h | 0.37% of 290,000 active
Target sequence (Q27686 whole entry, looked up): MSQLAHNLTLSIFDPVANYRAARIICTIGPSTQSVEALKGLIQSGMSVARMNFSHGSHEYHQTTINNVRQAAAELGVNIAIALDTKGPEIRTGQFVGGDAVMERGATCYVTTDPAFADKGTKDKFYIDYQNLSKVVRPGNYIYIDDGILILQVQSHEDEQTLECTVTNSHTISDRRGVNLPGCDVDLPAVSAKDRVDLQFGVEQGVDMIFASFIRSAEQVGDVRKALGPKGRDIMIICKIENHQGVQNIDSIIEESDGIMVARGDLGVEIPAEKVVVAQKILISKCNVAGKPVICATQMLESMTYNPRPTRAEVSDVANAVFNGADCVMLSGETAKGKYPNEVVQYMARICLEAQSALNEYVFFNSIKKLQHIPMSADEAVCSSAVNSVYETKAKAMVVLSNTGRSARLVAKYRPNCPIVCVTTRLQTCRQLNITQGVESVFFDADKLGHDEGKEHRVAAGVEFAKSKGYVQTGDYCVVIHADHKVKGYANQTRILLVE
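Kinase-Glo luminescence read after 1 h RT reaction of 0.1 nM LmPK with 0.5 mM PEP and 0.1 mM ADP. Activity scaled between uninhibited and enzyme-free controls.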
CHX counter: Cycloheximide Counterscreen for Small Molecule Inhibitors of Shiga Toxin | max response, % | AID 2314, 2010 | cell reporter, cycloheximide protein synthesis inhibition counterscreen | 12% of 300,000 active; in the data active = max response mostly above about 13%, no sharp cut-off; inactive = mostly below about 14%; note: read at 38.3 µM for the half of the compounds with a filed dose
Tb PYK inh: qHTS of Trypanosoma Brucei Inhibitors; TbPYK enzyme, Kinase-Glo Plus ATP luminescence, 45 min; 0.12% of 410,000 active; AID 624173, 2012; pyruvate kinase (Trypanosoma brucei), Q57TT1; Potency, µM (series often up to 76.8 µM), most hits filed as inhibitors; note: nearly all actives have a fitted effect of over 50% in size
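Activity of T. brucei pyruvate kinase was followed by Kinase-Glo Plus luminescence after the enzyme reacted 45 min at room temperature with 130 uM ADP (final) and substrate. Test compounds were added before ADP at multiple concentrations.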
FBPA Giardia inh: qHTS Assay for Inhibitors of Fructose-1,6-bisphosphate Aldolase from Giardia Lamblia. Potency, µM (doses to about 59.6 µM), actives largely listed as inhibitors. purified Giardia FBPA. 0.71% of 290,000 active. A8B2U2; note: nearly all actives have a fitted effect of over 55% in size
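Giardia FBPA (40 nM reagent) was preincubated 10 min at RT with compound (up to 57.5 uM final), then substrate plus GAPDH/TPI/NAD/arsenate coupling system with diaphorase/resazurin was added; resorufin fluorescence (525/598 nm) was read after 20 min.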
Shiga toxin inh: A qHTS for Small Molecule Inhibitors of Shiga Toxin; Vero cells, Shiga toxin protein synthesis inhibition reporter; inhibition, % at 38.7 µM; 9.2% of 290,000 active; in the data active = inhibition mostly above about 28%, no sharp cut-off; inactive = mostly below about 43%
Hits are given with their value; i = inactive; ? = inconclusive; nt = no result shown; [ ] = remark or other dose. Unless noted, calls come from the whole dose curve; as a rule, active = well fitted curve in the direction sought with a large enough effect; inconclusive = small, poorly fitted or top-dose-only effect, or another doubt; inactive = no such curve, though single readings can be large; an effect the other way counts as inactive or inconclusive.

SMILES	Sm TGR inh	LmPK inh	CHX counter	Tb PYK inh	FBPA Giardia inh	Shiga toxin inh
CC(C(=O)N1CCc2ccccc21)N1CCN(S(=O)(=O)c2cccs2)CC1 (configuration not stated)	i	nt	nt	i	nt	nt
C#CCOCCOCCOCCNc1nc(OC)nc(N2CCN(C(=O)[C@H](CCC(=O)O)n3cc(C(N)CO)nn3)CC2)n1 (some centres not stated)	i	nt	nt	i	nt	nt
Cc1cccc(Oc2coc3cc(OC(=O)c4cc5ccccc5oc4=O)ccc3c2=O)c1	i	i	40	i	i	i
CCOc1ccccc1NC(=O)CN1CCc2ccccc2C1	i	i	i	i	i	i
O=C(/C=C/c1ccco1)Nc1sc2c(c1C(=O)O)CCC2	39.8µM	i	42.5	i	i[12.9 µM]	51.6
CCC(=O)Nc1ccc(NC(=O)c2ccco2)c(OC)c1	i	i	30	i	i	67
Cc1cccc(S(=O)(=O)c2cn(Cc3ccc(F)cc3)c3cc(N4CCOCC4)c(F)cc3c2=O)c1	i	nt	nt	i	nt	nt
O=[N+]([O-])c1ccc2nc(-c3ccc(Cl)cc3)n(OCc3ccccc3)c2c1	i	i	35	i	i	96
O=C(NCCNC(=O)c1cccc(O)c1)c1cccc(O)c1	i	i	i	i	i	i
CCC(CC)C(=O)NC1CC(=O)N(c2ccc3c(c2)OCCO3)C1 (configuration not stated)	i	nt	nt	i	nt	nt
C#CCCOC(=O)N1C2=NC(C(=O)OC)=C(C(=O)OC)[C@@H]3N(CC#CC)c4ccccc4[C@]23C[C@H]1C(=O)OC	nt	i[11.5 µM]	nt	nt	i[12.9 µM]	nt
COc1cc(/C=N/NC(=O)c2cc(C)oc2C)ccc1OCc1ccccc1	i	i	i	i	i	i
O=C(Nc1ccccn1)c1csc2c1CCCC2	nt	i	49	i	i	84
COc1cccc(N2CCN(c3c4c(nc5nncn35)CCC4)CC2)c1	?	nt	nt	i	nt	nt
COc1ccc(CNC(=O)Cc2csc3nc(-c4ccc(C)cc4)cn23)cc1	i	nt	nt	i	nt	nt
Cc1cc(NC(=O)CN2C(=O)NC3(CCCCCC3)C2=O)ccc1Br	i	nt	nt	i	nt	nt
CC(=O)c1ccc(NC(=O)C(C)Sc2nnc3ccccn23)cc1 (configuration not stated)	i	nt	nt	i	nt	nt
COc1cccc2c(=O)c3cccc(N)c3[nH]c12	i	i	i	i	1.77µM	i
COc1ccc(NC(=O)CSc2nc3ccsc3c(=O)n2CCC(=O)O)cc1	nt	nt	nt	i	nt	nt
NC(=NCc1ccco1)NC(=O)c1ccccc1	i	i	27	i	i	21
O=C(O)c1ccc(-c2ccccc2)[nH]1	i	i	i	i	i	i
Cc1ccc(C)c(CSc2nc3ccncc3n2CC(=O)Nc2ccc(C)c(C)c2)c1	i	i	i	nt	i	i
CC(C)NC(=O)CCSc1nc(-c2ccc3c(c2)OCO3)cc(C(F)(F)F)n1	i	nt	nt	i	nt	nt
S=C(NCc1cccnc1)Nc1ccc2c(c1)OCO2	?	i	27	i	i	i
Cc1ccc(S(=O)(=O)NNC(=S)Nc2ccc(Cl)cc2)cc1	i	i	i	i	i	i
SMILES	Sm TGR inh	LmPK inh	CHX counter	Tb PYK inh	FBPA Giardia inh	Shiga toxin inh
Cc1ccc(C2=[N+]([O-])C3(CCCCC3=O)N(O)C2(C)C)cc1 (configuration not stated)	?	i	i	i	i	i
O=S(=O)(c1ccccc1)N1N=C(c2ccc(Cl)cc2)CC1c1ccco1 (configuration not stated)	40µM	nt	nt	i	nt	nt
O=C(O)c1ccccc1NN=C1CCCCC1	i	i	57	i	i	110
CCCC(=O)N/C(N)=N/c1nc2ccccc2o1	i	i	51	i	i	87
O=C1CN(CC(=O)N2CCOCC2)c2ccccc2O1	20µM	i	34	nt	?	98
Clc1ccc(COn2c(-c3ccc(Cl)cc3)nc3ccccc32)cc1	i	i	i	i	i	i
CCSc1nsc(NC(=O)Nc2ccc(F)cc2F)n1	i	i	59	i	i	87
COc1cc(C=O)ccc1OCc1ccccc1Br	i	i	61	i	i	74
COc1cccc(NC(=O)Cn2cc(C(=O)C3CCCCC3)c3ccccc32)c1	i	nt	nt	i	nt	nt
O=C(NCC1COCCO1)c1ccc2nc(Cc3cccc(Cl)c3)oc2c1 (configuration not stated)	i	i	51	i	nt	52
COc1ccc(-c2ccccc2C2NC(C(=O)O)CCC2C)cc1 (configuration not stated)	nt	nt	nt	nt	i[12.9 µM]	nt
O=C1c2ccccc2NC(c2cccc(O)c2)N1O (configuration not stated)	i	i	16.2	i	i	i
O=C(Nc1ccccn1)C1CCN(C(=O)c2ccc(Cl)cc2)CC1	nt	nt	nt	i	nt	nt
O=C1C=C(c2ccc3c(c2)OCO3)C[C@@H](c2ccc(F)cc2)C1	i	nt	nt	i	nt	nt
CN(C)/C(=N\S(=O)(=O)c1ccc(Cl)cc1)c1ccc(F)cc1	i	i	i	i	i	i
C[C@H](N)[C@H](O)c1ccc(O)c(O)c1	nt	nt	nt	nt	7.1µM	nt
Cc1cc2c(Nc3ccccc3)ncnc2s1	nt	i	i	i	i	i
Cn1c(CN2CCCC2)nc2cc(NC(=O)c3ccco3)ccc21	?	i	33	i	i	i
CCCn1c(=O)c2ccccc2n2c(SCCOc3ccc(Cl)cc3)nnc12	i	i	i	i	i	70
O=C(Nc1nc(COc2ccccc2)cs1)C1CCC1	i	i	36.8	i	i	89.3
Nc1ccccc1C(=O)OCCOc1ccccc1	i	?	34	i	i	87
O=C(NC1(C(F)(F)F)C(=O)Nc2c1c(=O)[nH]c(=O)n2CCc1ccccc1)c1ccc(Cl)cc1 (configuration not stated)	i	nt	nt	i	nt	nt
O=C(COc1ccc2c3c(c(=O)oc2c1)CCC3)N1CCCC1	i	i	i	i	i	i
Fc1ccc(C(Nc2ccccn2)c2c[nH]c3ccccc23)cc1 (configuration not stated)	2.8µM	i	i	i	i	i
COc1cc(C=O)ccc1OCc1cccc(Br)c1	i	i	47	i	i	70
SMILES	Sm TGR inh	LmPK inh	CHX counter	Tb PYK inh	FBPA Giardia inh	Shiga toxin inh
COc1cccc(C(=O)NN=C2CCCC2)c1	i	i	38	i	i	67
N#Cc1c(/N=C/c2ccc(-c3ccccc3C(=O)O)o2)sc2c1CCCC2	i	i	60	i	i	111
COc1ccccc1-c1nn2c(-c3ccccc3Cl)nnc2s1	i	i	i	nt	i	i
O=C1CCC(=O)N1OCCCOc1ccccc1	i	i	i	nt	i	i
COc1cccc(CNC(=O)CCC2CCCN(C(=O)c3cc(C4CC4)[nH]n3)C2)c1 (configuration not stated)	i	i	17.1	i	i	34.3
Cc1ccc(C(=O)Nc2ccc3c(c2)nc(CCNC(=O)c2ccco2)n3C)cc1	i	i	32	i	i	44
